Experimental data published in the supplement of paper PMC9433436.
± gives the standard deviation of the averaged measurements. In all, about 4,100 sequences were measured (“relative kcat/Km (krel) vs genomic leader AAAGAU”: median about 1.7, highest 2% from about 6.5 on). Many of the other results were omitted from the sample, so the highest values are more common in it than they were.

Biological target: T1, E. coli RNase P holoenzyme (M1 P RNA + rnpA protein) (UniProt P0A7Y8)
T1 sequence: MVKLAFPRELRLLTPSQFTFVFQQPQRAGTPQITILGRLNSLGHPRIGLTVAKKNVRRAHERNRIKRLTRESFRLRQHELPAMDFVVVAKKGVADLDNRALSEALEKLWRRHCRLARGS
Experiment: relative kcat/Km (krel) vs genomic leader AAAGAU (relative (reference leader = 1)); higher = faster RNase P cleavage
Procedure: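 HTS-Kin: a pool of ptRNA-Met (21C construct) with all 4096 combinations of 5' leader nucleotides N(-6) to N(-1) was processed in vitro by E. coli RNase P (P RNA + rnpA/C5 protein) under multiple-turnover conditions at 37 C, pH 8, 17.5 mM MgCl2. Residual substrate was Illumina-sequenced at several fractions reacted, and relative kcat/Km (krel) was computed by internal competition kinetics, calibrated to the genomic leader (AAAGAU = 1). The listed hexamer is the varied N(-6)..N(-1) leader (DNA letters), and it sits between a fixed 5' stem-loop flank (GCAUGCACGAAAGUGCGUGCUAUGAA) and the mature tRNA-Met starting GGCUACGUAGCUCAGUUGG. Two technical replicates are averaged.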

[1] = fraction of substrate reacted: ~9-10% (9.79% repeat 1, 9.1% repeat 2)
[2] = fraction of substrate reacted: ~13-16% (15.68% repeat 1, 13.17% repeat 2)
[3] = fraction of substrate reacted: ~26-29% (28.66% repeat 1, 26.4% repeat 2)

Row | Sequence | relative kcat/Km [1] | relative kcat/Km [2] | relative kcat/Km [3]
1 | AGCAGC | 2.23 ± 0.55 | 2.28 ± 0.13 | 3.24 ± 0.54
2 | ATCGCC | 4.35 ± 0.56 | 5.34 ± 2 | 7.69 ± 3
3 | GTCCGA | 3.87 ± 0.72 | 5.56 ± 1 | 8.22 ± 3.4
4 | GGCTAT | 2.25 ± 0.98 | 1.99 ± 0.48 | 2.88 ± 0.85
5 | TGGGAA | – | 1.31 ± 0.98 | 1.24 ± 0.69
6 | GCCATT | 1.91 ± 0.79 | 2.36 ± 0.9 | 4.74 ± 1.7
7 | TTCGGA | – | – | 1.79 ± 1
8 | ATCCTA | 3.22 ± 1.7 | 3.39 ± 0.28 | 4.55 ± 1.7
9 | AGTTTT | 2.68 ± 0.23 | 3.38 ± 0.73 | 5.01 ± 1.8
10 | AACAAA | 3.32 ± 2.3 | 3.9 ± 0.11 | 5.24 ± 1.1
11 | GGTCGC | 1.81 ± 0.88 | 2.0828 ± 0.002 | 3.37 ± 1.1
12 | GTCGCC | 4.34 ± 1.4 | 5.5 ± 0.42 | 7.93 ± 3.1
13 | GGGCTT | – | – | 0.481 ± 0.22
14 | TTCACC | 3.91 ± 1.2 | 5.63 ± 0.6 | 8.13 ± 3
15 | TACAGA | 4.52 ± 2 | 5.66 ± 0.35 | 8.3 ± 3
16 | GCTGCC | 1.37 ± 0.5 | 0.461 ± 0.12 | 0.965 ± 0.29
17 | GCCTCA | 3.93 ± 1.6 | 4.02 ± 0.47 | 5.77 ± 2.1
18 | TCCTTC | 3.75 ± 1.2 | 4.99 ± 0.72 | 6.44 ± 2.3
19 | GTATGG | – | 0.253 ± 0.21 | 1.01 ± 0.7
20 | CAGGGC | – | 0.734 ± 0.28 | 0.809 ± 0.4
21 | CCCCCT | 2.27 ± 1.8 | 1.25 ± 0.29 | 1.95 ± 0.15
22 | TTTTAG | 3.3 ± 2.5 | 2.5 ± 0.78 | 4.51 ± 1.2
23 | GACTCA | 3.33 ± 1.5 | 4.56 ± 0.1 | 5.69 ± 2.1
24 | ATTTAG | – | 2.526 ± 0.01 | 3.82 ± 0.68
25 | GGCAAC | 2.31 ± 1.6 | 2.29 ± 0.56 | 3.36 ± 0.68
26 | CTGCGG | – | 0.228 ± 0.042 | 0.674 ± 0.39

Row | Sequence | relative kcat/Km [1] | relative kcat/Km [2] | relative kcat/Km [3]
27 | AGGCTC | – | – | 0.722 ± 0.43
28 | GTCGCA | 4.66 ± 1.2 | 5.5 ± 1.6 | 7.77 ± 3.1
29 | GTCTAC | 4.47 ± 0.65 | 6.86 ± 2.4 | 10.1 ± 4.8
30 | CAGGGA | – | 0.949 ± 0.58 | 1.06 ± 1
31 | ATTCCT | 1.97 ± 0.65 | 2.19 ± 0.27 | 2.93 ± 1.1
32 | TACAAT | 2.84 ± 0.75 | 4.74 ± 0.94 | 7.14 ± 3.4
33 | CAAAGG | 0.345 ± 0.3 | – | –
34 | CTTAAG | 1.2 ± 0.59 | 1.63 ± 0.79 | 2.28 ± 0.23
35 | CGTCAG | 0.776 ± 0.25 | 1.34 ± 0.28 | 3.11 ± 0.5
36 | AATTAG | – | 1.34 ± 0.23 | 3.09 ± 1.5
37 | GACGCC | 3.241 ± 0.028 | 4.62 ± 1.3 | 6.69 ± 2.6
38 | TGCGGT | – | – | 2.25 ± 1.2
39 | CCTCAC | 2.54 ± 0.75 | 3.07 ± 0.55 | 4.22 ± 1.2
40 | ATCAAT | 3.19 ± 0.91 | 4.2 ± 0.86 | 6.65 ± 3.1
41 | AACGTG | – | – | 0.741 ± 0.57
42 | TGCAGA | 1.65 ± 0.82 | 2.24 ± 0.094 | 2.7 ± 0.68
43 | GTATAA | 3.41 ± 1.2 | 4.18 ± 0.35 | 5.6 ± 2
44 | ATAACT | 1.28 ± 0.37 | 1.21 ± 0.2 | 1.79 ± 0.75
45 | GCATAA | 1.89 ± 0.96 | 2 ± 0.52 | 3.04 ± 1.1
46 | TTCGAA | 5.32 ± 1.2 | 7.22 ± 2.3 | 10.3 ± 4.3
47 | ACCTCA | 3.35 ± 1.8 | 3.24 ± 0.27 | 4 ± 1.2
48 | TGTTAC | 3.59 ± 1.3 | 5.21 ± 1.2 | 8.19 ± 3.8
49 | TGCCGA | 2.99 ± 0.37 | 2.99 ± 1.4 | 4.69 ± 1.9
50 | CACAGA | 3.95 ± 0.46 | 4.77 ± 2 | 7.2 ± 2.4
51 | CAACAG | – | – | 1 ± 0.52
52 | TGCATT | 0.949 ± 0.79 | 1.93 ± 1.2 | 2.68 ± 1.7

Row | Sequence | relative kcat/Km [1] | relative kcat/Km [2] | relative kcat/Km [3]
53 | TCATAG | 1.97 ± 1.4 | 1.66 ± 0.34 | 3.6 ± 0.47
54 | CTCGAA | 4.31 ± 0.54 | 6.4 ± 1.7 | 8.12 ± 3.5
55 | GGTTAC | 0.591 ± 0.54 | 1.09 ± 0.22 | 2.13 ± 0.98
56 | GACGGA | – | 1.21 ± 1.1 | 0.922 ± 0.64
57 | GCCTAG | 2.58 ± 1.6 | 1.57 ± 0.49 | 3.67 ± 1.2
58 | CGTTGT | 0.465 ± 0.32 | – | 1.21 ± 0.9
59 | TAAGCC | 2.57 ± 0.66 | 2.16 ± 0.87 | 1.67 ± 0.62
60 | TACAAA | 3.89 ± 1.8 | 5.2 ± 0.41 | 7.71 ± 3
61 | GATCAT | 2.26 ± 0.96 | 3.62 ± 0.21 | 5.17 ± 1.7
62 | GGCGCT | 1.32 ± 0.23 | 0.701 ± 0.31 | 1.43 ± 0.38
63 | GACCTC | 2.41 ± 0.81 | 2.49 ± 0.041 | 3.63 ± 0.74
64 | AATTAA | 2.86 ± 2 | 3.37 ± 0.39 | 4.73 ± 1.6
65 | CTCCAC | 4.55 ± 1.9 | 5.88 ± 1.5 | 7.81 ± 3.1
66 | GAGAGT | 0.122 ± 0.072 | 1.48 ± 0.097 | –
67 | TATGCC | 2.71 ± 0.41 | 1.72 ± 0.22 | 2.97 ± 1.5
68 | ACTAGG | – | – | 0.408 ± 0.15
69 | AGTTAA | 3.63 ± 1.5 | 5.9 ± 0.68 | 7.15 ± 2.6
70 | AATCAT | 3.17 ± 2 | 2.88 ± 0.24 | 4.38 ± 1.7
71 | ATCTGA | 3.86 ± 1.9 | 3.98 ± 0.23 | 6.19 ± 2.2
72 | CGCCGC | 2.62 ± 0.84 | 3.479 ± 0.016 | 4.99 ± 2
73 | AGAGAT | 0.682 ± 0.45 | 1.15 ± 0.6 | 1.75 ± 0.4
74 | TTTTTA | 3.12 ± 2.4 | 2.58 ± 0.21 | 3.44 ± 0.81
75 | GACATC | 3.66 ± 0.77 | 3.95 ± 1.1 | 5.9 ± 2.2
76 | GTACAG | – | – | 1.99 ± 0.4
77 | GACGCG | – | 0.59 ± 0.14 | 2.38 ± 0.093
78 | GACGCT | 2.24 ± 0.19 | 2.17 ± 0.8 | 3.11 ± 1.4

Row | Sequence | relative kcat/Km [1] | relative kcat/Km [2] | relative kcat/Km [3]
79 | TCGTAA | 3.3 ± 0.9 | 3.79 ± 0.62 | 6.16 ± 2.7
80 | TGGAGG | – | – | 0.887 ± 0.34
81 | GACACC | 3.17 ± 1.9 | 3.35 ± 0.2 | 5.28 ± 1.8
82 | GCTGAT | 1.1 ± 0.57 | 1.1 ± 0.49 | 0.636 ± 0.14
83 | ATACTT | 1.93 ± 1.3 | 1.97 ± 0.58 | 2.62 ± 1.1
84 | TAACTC | 1.62 ± 0.57 | 1.49 ± 0.16 | 2.26 ± 0.86
85 | TCTTCA | 2.36 ± 1.3 | 1.88 ± 0.27 | 2.49 ± 0.68
86 | GCCTGG | – | – | 0.776 ± 0.2
87 | TAATTA | 2.15 ± 1.5 | 2.05 ± 0.57 | 2.99 ± 1.1
88 | GCAAAT | 2.24 ± 0.9 | 2.01 ± 0.39 | 1.93 ± 0.58
89 | AATTGA | 2.34 ± 0.47 | 3.16 ± 0.37 | 4.64 ± 1.2
90 | CGCCAT | 3 ± 0.35 | 4.6 ± 1.3 | 6.07 ± 2.5
91 | GTCGTA | 2.55 ± 1.1 | 2.7 ± 0.23 | 3.88 ± 0.79
92 | GGGATG | 0.585 ± 0.41 | – | 0.779 ± 0.15
93 | CGCATT | 2.39 ± 0.24 | 2.95 ± 0.92 | 4.66 ± 2
94 | ATATAT | 3 ± 0.9 | 4.49 ± 0.51 | 6.84 ± 3.3
95 | TCCTGG | 0.344 ± 0.27 | 0.715 ± 0.34 | 1.15 ± 1.1
96 | TAGGGA | 0.803 ± 0.65 | – | –
97 | ATCCGC | 3.93 ± 0.99 | 4.36 ± 1.7 | 6.74 ± 2.5
98 | CAGGAG | 0.78 ± 0.77 | – | 0.626 ± 0.52
99 | TCGTAT | 4.13 ± 0.92 | 4.78 ± 0.97 | 7.28 ± 3.4
100 | TATTGA | 3.87 ± 0.33 | 4.42 ± 1.1 | 6.93 ± 3.1
101 | GTCAAG | 1.75 ± 0.96 | 2.63 ± 0.65 | 5.35 ± 2.1
102 | CTAAAA | 2.15 ± 0.51 | 2.43 ± 0.18 | 2.89 ± 0.88
